Results on 92 molecules are retold here after PubChem BioAssay AID2280 (The Scripps Research Institute Molecular Screening Center, 2010).

Values joined by “and” are separate entries in the source; they are usually repeats but may differ in a detail not shown here. Equal values may be shown once. Out of some 320,000 compounds screened, about 1,400 (0.44%) were called active.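 Rule for the calls: active = percent inhibition above a per-plate cutoff, the plate mean of test compounds plus 3 SD (cut at about 30% in these data); inactive = the rest.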 Shown is part of a subset that was picked to be rich in actives. More than one record can exist for a structure, and the calls need not agree.

In this assay the target is Female germline-specific tumor suppressor gld-1 (Caenorhabditis elegans) (UniProt Q17339). Kind of assay: small molecules blocking C. elegans GLD-1 RNA recognition – biochemical, fluorescence polarization, primary screen (AID 2280).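 Note: 0% = DMSO wells with GLD-1 and probe and 100% = wells lacking GLD-1.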 The settings on record: purified GLD-1 + fluorescein TGE RNA, at 5.96 µM, stronger effect = higher value.
Chain of Female germline-specific tumor suppressor gld-1 (Caenorhabditis elegans) (Q17339 whole entry, looked up): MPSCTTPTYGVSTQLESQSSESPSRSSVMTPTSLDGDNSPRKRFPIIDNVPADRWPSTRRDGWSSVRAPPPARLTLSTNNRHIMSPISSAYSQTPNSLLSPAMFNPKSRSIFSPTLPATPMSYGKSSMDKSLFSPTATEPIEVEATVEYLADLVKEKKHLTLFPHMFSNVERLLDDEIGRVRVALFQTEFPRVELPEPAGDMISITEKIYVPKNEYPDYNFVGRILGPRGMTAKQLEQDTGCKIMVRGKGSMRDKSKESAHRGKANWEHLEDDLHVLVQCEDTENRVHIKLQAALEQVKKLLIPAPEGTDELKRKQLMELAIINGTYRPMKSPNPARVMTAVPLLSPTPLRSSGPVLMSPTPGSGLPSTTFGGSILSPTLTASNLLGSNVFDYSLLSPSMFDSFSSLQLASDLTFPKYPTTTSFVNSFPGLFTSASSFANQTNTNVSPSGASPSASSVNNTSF
`COc1ccc(Nc2cc(Cl)ccc2C(=O)O)cn1`: the inhibition was 66.1% (active). The result for `Cc1cc(C)c(S(=O)(=O)N2CCCC2CNC(=O)c2ccc3c(c2)OCO3)c(C)c1` (configuration not stated) reads -0.56% (inactive). With `C=CCOc1cccc(C2C(C(=O)c3ccc(C)o3)=C(O)C(=O)N2CCCn2ccnc2)c1` (configuration not stated), the inhibition was 5.89% (inactive). For the molecule `Cc1[nH]c2ccccc2c1CCN(Cc1cccs1)C(=S)NC(C)(C)C`, the inhibition is 5.63% (inactive). The result for `CC(C)[C@H](NC(=O)N1CCn2c1nc1ccccc12)C(=O)NC1CC1` reads -3.08% (inactive).

Regarding `Cc1ccc(C)c(OCCC(=O)OCC(=O)N2CCN(c3ccccc3)CC2)c1`, the inhibition is -2.09% (inactive). Consider `N#C[C@]1(S(=O)(=O)c2ccccc2)C[C@@H]2ON=C(c3cccc(Br)c3)[C@@H]2C1`, for which the inhibition was -1.68% (inactive). On to `N#C/C(=C/c1cccc([N+](=O)[O-])c1)c1nnc2n1CCCCC2`, for which the inhibition was -1.89% (inactive).

Take `N#C/C(=C(\O)CCl)c1nnc2n1CCCCC2`: the inhibition was -10.3% (inactive). In the case of `O=C(Nc1cccc(F)c1)N1C2CCC1CC(O)(c1cccnc1)C2` (configuration not stated) it was -5.02% (inactive); in that of `CC1(C)CC[C@]2(C(=O)O)CC[C@]3(C)C(=CCC4[C@@]5(C)CC[C@H](O)C(C)(C)C5[C@H](O)C[C@]43C)[C@@H]2C1` (some centres not stated), 1.49% (inactive); in that of `COc1ccc(-c2nc(CS(=O)CC(=O)NCc3ccccn3)c(C)o2)cc1` (configuration not stated), 81.7% (active). In the case of `COc1ccc(Cl)cc1NC(=O)COC(=O)c1ccc(Br)o1` it was -3.63% (inactive); in that of `COc1ccccc1N1CC(C(=O)NCCN2C(=O)S/C(=C\c3cccnc3)C2=O)CC1=O` (configuration not stated), 4.79% (inactive); in that of `COc1ccc(OC)c(C(=O)c2ccc(C(=O)N3CCN(Cc4csc(C)n4)CC3)cc2)c1`, -0.78% (inactive).

For `CC1CCCC(NC(=O)c2cccc(N3CCCC3=O)c2)C1C` (configuration not stated), the inhibition is 2.8% (inactive). The result for `COc1cc2c(-c3ccc4c(c3)OCO4)c(-c3ccsc3)oc(=O)c2cc1OC` reads 0.87% (inactive); that for `CCOCCOCCC(C(=O)O)P(=O)(c1ccccc1)c1ccccc1` (configuration not stated), 6.44% (inactive); that for `CN1c2ccc(C=O)c3c(C=O)ccc(c23)N(C)C1(C)C`, 134% (active).

`CC(C)CCn1c(=O)c2c(nc3n2CCCN3Cc2ccccc2)n(C)c1=O`: the inhibition is 2.24% (inactive).

For `CC[N+](C)(CC)CCC[n+]1c(-c2ccccc2)c2cc(N)ccc2c2ccc(N)cc21`, the inhibition is 62.4% (active).

For `Cc1sc2ncnc(SCC(=O)Nc3ccc(CN4CCCC4)cc3)c2c1C`, the inhibition was -0.9% (inactive). In the case of `Cc1cccc(N=C2NC(=O)CS2)c1C` it was 5.66% (inactive); in that of `CCOC(=O)C1CCN(C(=O)CC2C(=O)N(Cc3ccccc3)C(C)c3nc4ccccc4n32)CC1` (configuration not stated), 3.57% (inactive); in that of `Cc1nn(Cc2ccccc2)c(C)c1CNC(=O)c1ccc(F)c(S(=O)(=O)N2CCOCC2)c1`, 103% (active). The result for `CCN(CC(=O)Nc1ccccc1OC)C(=O)Cn1cnc2ccccc2c1=O` reads 4.15% (inactive). In the case of `COc1ccc(C(C(=O)NC(C)(C)C)N(Cc2ccc(F)cc2)C(=O)CCC(=O)Nc2cc(C)on2)cc1` (configuration not stated), the inhibition was 3.47% (inactive). Regarding `C/C(=N\N=C(N)N)c1ccc(Cl)cc1`, the inhibition is -0.39% (inactive). In the case of `C[C@H](CO)N1C[C@H](C)[C@@H](CN(C)Cc2ccc(-c3ccccc3)cc2)Oc2ccc(NC(=O)Cn3cnnn3)cc2C1=O` it was 2.45% (inactive); in that of `C=CCOc1cccc(C2C(C(=O)c3ccc(C)o3)=C(O)C(=O)N2c2nnc(C)s2)c1` (configuration not stated), 91.3% (active). With `CSCCNC(=O)c1ccc2nc(Cc3ccccc3F)oc2c1`, the inhibition is -1.35% (inactive).

In the case of `CCN1CC=C2C(C#N)=C(N)C(C#N)(C#N)[C@H](c3ccoc3)[C@H]2C1`, the inhibition was 106% (active).

With `COc1ccc(CCNS(=O)(=O)c2cc3c(cc2C)NC(=O)CO3)cc1OC`, the inhibition is 5.55% (inactive). Consider `COc1ccc2[nH]c(=O)c(CN(Cc3cccnc3)S(=O)(=O)c3ccccc3F)cc2c1`, for which the inhibition is 8.84% (inactive). The result for `Cc1ccc(NC(=O)C(C)c2cccc(C(=O)c3ccccc3)c2)cc1` (configuration not stated) reads 2.46% (inactive); that for `Nc1ccc2nc3c(=O)[nH]c(=S)[nH]c3nc2c1`, 172% (active); that for `CC(=O)N1CCN(S(=O)(=O)c2cccc(C(=O)NC3CCC(C)CC3)c2)CC1` (configuration not stated), 1.54% (inactive). On to `COc1cc(N2CCCC2)c(OC)cc1/C=C(/C#N)c1cccc(Br)c1`, for which the inhibition was -45.9% (inactive). In the case of `O=C(COC(=O)C1CC2CCCC(C1)C2=O)NC(=O)c1ccccc1` (configuration not stated), the inhibition is 0.04% (inactive). With `CN(C)C=NC(=O)c1cccn1-c1ncc(C(F)(F)F)cc1Cl`, the inhibition was 3.24% (inactive). In the case of `CCOc1ccc(N2CC(C(=O)NCCN3C(=O)S/C(=C\c4cccnc4)C3=O)CC2=O)cc1` (configuration not stated) it was -0.09% (inactive); in that of `CCCCc1ccc(S(N)(=O)=O)cc1`, 6.14% (inactive).

For `N#CCc1ccc(NC(=O)c2ccccc2C(=O)Nc2ccc(CC#N)cc2)cc1`, the inhibition is -0.7% (inactive). In the case of `CC(C)(C)NC(=O)CN1CCC(NC(=O)C23CC4CC(CC(C4)C2)C3)CC1` it was -2.46% (inactive); in that of `CS(=O)(=O)c1ccc(C(=O)NNC(=O)c2cccs2)cc1`, 1.25% (inactive). In the case of `COCCn1c(N)c(NCc2ccccc2)c(=O)[nH]c1=O` it was 94.7% (active); in that of `O=C1c2ccccc2C(=O)c2c1cccc2N1CCN(C/C=C/c2ccccc2)CC1`, 9.38% (inactive); in that of `O=C(O)c1ccc2c3c(cccc13)C(=O)N(OS(=O)(=O)c1ccccc1)C2=O`, 13.8% (inactive). Regarding `CCOC(=O)CN(C)S(=O)(=O)c1ccc(-c2cc(C(=O)OC)sc2C(F)(F)F)cc1`, the inhibition was 9.97% (inactive). The result for `Cc1ccc(CNC(=O)CC(NC(=O)c2ccccc2)c2ccccc2)cc1` (configuration not stated) reads 6.67% (inactive). In the case of `COc1ccc(C(=O)CN2C(=O)NC3(CCc4ccccc43)C2=O)c(OC)c1` (configuration not stated) it was 0.18% (inactive); in that of `CC(C)n1cnc2c(NCc3ccccc3)cc(N[C@@H](CO)Cc3ccccc3)cc21`, 43.8% (active); in that of `CCOc1cc(C2C(C(=O)OC)=CN(C3CCCC3)C=C2C(=O)OC)cc(Br)c1O`, 44.7% (active). Regarding `COC(=O)[C@H]1[C@H]2C[C@H]3c4[nH]c5ccccc5c4CCN3C[C@@H]2CC[C@@H]1O`, the inhibition is 8.5% (inactive) and 48.8% (active). In the case of `O=C1NC[C@@H](c2ccccc2)OC(=O)[C@H](Cc2ccc(F)cc2)CC/C=C/C[C@H]1CC(=O)N(CCO)Cc1ccccc1` it was 3.17% (inactive); in that of `CCn1c(SCc2ccccc2)nc2cc(OC)c(OC)cc2c1=O`, -3.64% (inactive).

On to `O=C(Nc1ccc(Cl)cc1)N1CCc2[nH]c3ccccc3c2C1`, for which the inhibition is 7.58% (inactive). For the molecule `O=C(COC(=O)c1ccncc1)Nc1ccc2c(c1)OCO2`, the inhibition was -0.85% (inactive). For `CCOC(=O)c1cc(C#N)c(N2CCCCC2)nc1-c1ccccc1`, the inhibition was -3.77% (inactive). With `CCOc1ccc(NC(=O)CSc2ncnc3c2sc2ccccc23)cc1`, the inhibition is 7.48% (inactive). For `C=CCC(NC(=O)Cc1ccccc1)C(=O)NCCC` (configuration not stated), the inhibition was -2.12% (inactive).

Consider `CCN1CCN(c2ccc(S(=O)(=O)N3CCCCC3)cc2NC(=O)Cc2c(Cl)cccc2Cl)CC1`, for which the inhibition was -0.26% (inactive).

Turning to `C[n+]1ccc(/C=C/c2c[nH]c3ccccc23)cc1`, the inhibition is 55.5% (active). In the case of `CC1CCN(c2c(NCc3ccc(C(=O)NCc4ccccc4)cc3)c(=O)c2=O)CC1` it was -1.64% (inactive); in that of `O=C(Nc1ccccc1C(=O)O)c1ccc(N2C(=O)C3CC=CCC3C2=O)cc1` (configuration not stated), 3.32% (inactive); in that of `CC(=O)c1nnn(-c2ccc(Cl)cc2C#N)c1C`, 2.27% (inactive). The result for `CCCC1OC23CCCCC2C(C#N)(C#N)C1(C#N)C(=N)O3` (configuration not stated) reads 63.5% (active); that for `O=C(NCCSCc1ccccc1)c1ccc(Cl)c(S(=O)(=O)N2CCOCC2)c1`, 7.47% (inactive). The result for `O=C(CCc1ccccc1)Nc1ccc(NC(=O)C2CC2)nc1` reads 8.07% (inactive).

`Cc1cc2ccccc2n1CCNC(=O)COc1ccc2ccccc2c1`: the inhibition was 7.21% (inactive). In the case of `CCOc1ccc(NC(=O)c2cccc3c2C(=O)N(CC2CCCO2)C3)cc1` (configuration not stated) it was 2.1% (inactive); in that of `COc1cccc(NC(=O)CN(C)CC(=O)c2c(N)n(Cc3ccccc3)c(=O)n(C)c2=O)c1`, 3.38% (inactive); in that of `O=C(NCCN1CCOCC1)[C@H](Cc1ccccc1)N1C(=O)c2ccccc2C1=O`, 5.89% (inactive). Take `CC(C)OC(=O)C(C#N)c1nc2ccccc2nc1N1CCN(Cc2ccccc2)CC1` (configuration not stated): the inhibition was 6.85% (inactive). The result for `COC(=O)c1c(NC(=O)CN2CCN(S(=O)(=O)c3ccccc3[N+](=O)[O-])CC2)sc2c1CCC(C)C2` (configuration not stated) reads 1.69% (inactive); that for `Brc1ccc(C2=CC(c3ccco3)n3ncnc3N2)cc1` (configuration not stated), 158% (active); that for `Cc1c(CN2CCCCC2)c(O)n(CCO)c(=O)c1C#N`, 7.69% (inactive).

Take `COc1ccc(N2C(=O)c3cccc4cccc(c34)C2=O)nn1`: the inhibition is 13.5% (inactive).

Turning to `CCCCCCCCc1c(O)nc(-n2[nH]c(C)c(CCO)c2=O)[nH]c1=O`, the inhibition was 3.56% (inactive). The result for `CCOc1ccc(CNC(=O)C2CCC(=O)N2C2CCCC2)cc1OC` (configuration not stated) reads 7.99% (inactive).

For the molecule `C=CCN(Cc1nc(-c2cc(OC)c3c(c2)OCO3)oc1C)C1CCS(=O)(=O)C1` (configuration not stated), the inhibition is 3% (inactive). As to `Cc1ccc(CNC(=O)c2ccc3c(c2)S(=O)(=O)c2ccccc2C3=O)cc1`, the inhibition was -2.48% (inactive). In the case of `CCOC(=O)Cc1csc(SCC(=O)NC(C)C23CC4CC(CC(C4)C2)C3)n1` (configuration not stated) it was -5.16% (inactive); in that of `COc1cccc(NC(=O)C(=O)c2cn(CC(=O)N3CCOCC3)c3ccccc23)c1`, 9.65% (inactive); in that of `COc1cc([C@H](Cc2ccccc2)NC(C)=O)oc(=O)c1`, 43.8% (active).

In the case of `CCN1/C(=C\c2ccc3ccccc3[n+]2CC)Sc2cc(C)ccc21`, the inhibition is 61.6% (active). In the case of `Cc1oc2c(c1C(=O)N1CCOCC1)C(=O)c1ccccc1C2=O` it was -4.37% (inactive); in that of `CC1(C)Cc2c(C#N)c(SCc3nc4ccccc4[nH]3)nc(N3CCOCC3)c2CO1`, -7.37% (inactive). With `O=S(=O)(c1ccc(Cl)cc1)N1CCCN(c2ccc(C(F)(F)F)cn2)CC1`, the inhibition was 3.79% (inactive). In the case of `COCCOC(=O)c1sc(=S)n(CCOC)c1N`, the inhibition was 65.8% (active). Consider `Cc1ccc(Cn2nnc3c(=O)[nH]c(C4CCN(S(=O)(=O)/C=C/c5ccccc5)CC4)nc32)cc1`, for which the inhibition is 1.59% (inactive). The result for `COc1ccc(NS(=O)(=O)c2ccc(F)cc2F)cn1` reads -1.42% (inactive).
